Screens as filed in PubChem.
RGS4 inhibitor = blocks human RGS4-accelerated GTP hydrolysis. P49798. Transcreener GDP fluorescence polarization, RGS4-accelerated GTP hydrolysis. Potency, µM (series often up to 114 µM), most hits filed as inhibitors. 390,000 compounds, 0.039% hits. AID 504845; also: nearly all actives have a fitted effect of over 75% in size
Target sequence (P49798 whole entry, looked up): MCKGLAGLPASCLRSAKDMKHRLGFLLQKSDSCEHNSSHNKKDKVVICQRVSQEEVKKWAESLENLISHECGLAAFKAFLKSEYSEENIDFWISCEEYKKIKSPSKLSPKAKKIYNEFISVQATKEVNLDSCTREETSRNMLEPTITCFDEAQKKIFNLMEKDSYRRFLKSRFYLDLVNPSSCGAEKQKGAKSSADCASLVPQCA
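MLSMR compounds (23 nl, pin-transferred) preincubated 10 min at room temperature with a 500nM (2x) first reagent, then RGS4 at 900nM (2x) plus Transcreener GDP mix added; fluorescence polarization (620/688 nm) read before and after 90 min at 30 °C.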
RECQ1 inh = inhibitors of human RECQ1 DNA helicase | P46063 | RECQ1 DNA unwinding, red fluorescence kinetic read | Potency, µM (highest dose often 57.3 µM), actives largely listed as inhibitors | 240,000 compounds, 0.54% hits; also: nearly all actives have a fitted effect of over 30% in size
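50 nM RECQ1T1 preincubated 15 min with compound in Tris pH 8.0 buffer with MgCl2, DTT, Tween-20 and 2.5 ug/ml poly(dI-dC); started with 200 nM TAMRA/BHQ-2 forked duplex and 2 mM ATP. Unwinding read as fluorescence (525/598 nm), two reads 2 h apart.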
GCN5L2 inh = GCN5L2 (KAT2A) acetyltransferase inhibition; Q92830; GCN5L2 HAT assay, ThioGlo1 CoA-SH fluorescence; Potency, µM (doses to about 58.9 µM), most hits filed as inhibitors; 390,000 compounds, 0.21% hits; AID 504327
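qHTS, 1536-well. 20nM enzyme, pH 7.5 HEPES/EDTA/Tween-20 buffer; 15 min compound preinc., RT. Start: 75uM H3(1-25), 70uM AcCoA, 50uM ThioGlo1. Read Ex340/Em540 at t=0 (autofluorescence flag) and t=20 min.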
APE1 inh = inhibitors of human APE1 endonuclease; 350,000 compounds, 0.35% hits; Potency, µM (series often up to 65.8 µM), usual class: inhibitors; AID 2517; recombinant APE1, TAMRA/BHQ-2 abasic DNA cleavage fluorescence; also: nearly all actives have a fitted effect of over 55% in size
Target sequence (P27695 whole entry, looked up): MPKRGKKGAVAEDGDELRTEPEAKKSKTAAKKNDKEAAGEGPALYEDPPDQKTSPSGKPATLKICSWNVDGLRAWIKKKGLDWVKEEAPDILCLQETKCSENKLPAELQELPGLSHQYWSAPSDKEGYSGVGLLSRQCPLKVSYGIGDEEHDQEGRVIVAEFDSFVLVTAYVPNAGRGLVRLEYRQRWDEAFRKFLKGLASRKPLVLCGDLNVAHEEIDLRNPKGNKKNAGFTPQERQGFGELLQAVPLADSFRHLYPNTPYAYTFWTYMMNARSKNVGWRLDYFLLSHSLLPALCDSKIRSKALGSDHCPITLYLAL
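Compound pre-exposure to 0.75 nM APE1, 15 min at ambient temperature. Reaction initiated with 50 nM TAMRA/BHQ-2 THF substrate, read immediately in kinetic mode, 525 nm excitation, 598 nm emission.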
BLM helicase inh = blocks DNA unwinding by human BLM helicase | recombinant BLM DNA unwinding, fluorescence dequenching | 350,000 compounds, 0.2% hits | Potency, µM (highest dose often 56.1 µM), usual class: inhibitors | P54132; also: nearly all actives have a fitted effect of over 35% in size
TDP1 block = TDP1 (human) enzyme inhibition; 350,000 compounds, 0.28% hits; Q9NUW8; Potency, µM (titrated, usually from 130 µM), usual class: inhibitors; recombinant TDP1, AlphaScreen DNA substrate cleavage; AID 485290; also: nearly all actives have a fitted effect of over 40% in size
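E. coli-derived human Tdp1, 1 nM final. Cpd preinc 15 min RT; substrate 15 nM final, 5 min RT; AS bead mix 10 ug/ml final, 10 min RT. Signal loss = tyrosine-FITC cleavage. No-enzyme wells = max signal.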
A number is an active result; – = inactive; ? = inconclusive; · = no result given; ! = not active in a repeat; [ ] = another dose, or the depositor's remark. This is a sample that favours compounds with a hit; in the whole collection about 0.87% have one here. Calls follow the shape of the dose curve; as a rule, active = well fitted curve in the direction sought with a large enough effect; inconclusive = small, poorly fitted or top-dose-only effect, or another doubt; inactive = no such curve, though single readings can be large; an effect the other way counts as inactive or inconclusive.

SMILES	RGS4 inhibitor	RECQ1 inh	GCN5L2 inh	APE1 inh	BLM helicase inh	TDP1 block
COc1cc(NCc2ccc3nc(N)nc(N)c3c2C)cc(OC)c1OC	·	–	–	?	17.8µM!	–
COc1ccc2[nH]c(=O)c(CN(C3CCCCC3)C(c3nnnn3Cc3ccco3)C(C)C)cc2c1 (stereo not drawn)	?	28.2µM	–	–	–	–
Cc1ccc(S(=O)(=O)N2CCc3nc(-c4ccccc4)c4c(c3C2)CO[C@@H](C)C4)cc1	·	–[11.5 µM]	·	–[12.4 µM]	–[12.4 µM]	–[12.3 µM]
CCCCc1cc(=O)oc2cc(C)cc(OCC(=O)N[C@@H](CSCc3ccccc3)C(=O)O)c12	–	·	1.78µM	–	–	·
CCC[C@@H]1NC(=O)[C@@H](NC(C)=O)CSSC[C@@H](C(N)=O)NC(=O)CNC(=O)[C@H](Cc2c[nH]c3ccccc23)NC(=O)[C@H](CCCN=C(N)N)NC(=O)[C@H](Cc2ccc3ccccc3c2)NC(=O)[C@H](Cc2cnc[nH]2)NC(=O)[C@H](CCCN=C(N)N)NC1=O	·	–	–	–	–	–
O=C(N/N=C/c1ccc([N+](=O)[O-])o1)c1cc2c(ccc3ccccc32)o1	–	–	–	–	7.94µM	–
OC1OC[C@@H](O)[C@@H](O)[C@@H]1O (stereo partly drawn)	·	–	–	–	–	–
CCC(=O)Oc1c(Sc2ccc(Cl)cc2)c(C)nn1-c1ccccc1	?	·	–	·	–	–
COc1ccc(-c2nc(-c3ccccc3)c(Nc3ccc4ccccc4c3)o2)cc1	·	–	·	–	–	–
Cc1cccc(NC(=O)CCc2nc3sc4c(c3c(=O)[nH]2)CCCC4)n1	–	·	–	–	·	·
O=C(NC(NC(=S)Nc1ccc(F)c([N+](=O)[O-])c1)C(Cl)(Cl)Cl)C(c1ccccc1)c1ccccc1 (stereo not drawn)	·	–	–	–	–	–
O=C(CSc1nccc(=O)[nH]1)NC1CCCc2ccccc21 (stereo not drawn)	–	–	–	–	–	–
O=C(CN1CCN(C(=O)c2ccco2)CC1)Nc1c2c(nc3c1CCC3)CCCC2	–	–	–	–	–	89.1µM
CCCCN(C(=O)c1cc(-c2ccco2)nc2ccccc12)c1c(N)n(CCC)c(=O)[nH]c1=O	–	·	–	?	·	28.2µM
NC(=O)C1=CN(C2OC(COP(=O)(O)OP(=O)(O)OC[C@H]3O[C@@H](n4cnc5c(N)ncnc54)[C@H](OP(=O)(O)O)[C@@H]3O)C(O)C2O)C=CC1 (stereo partly drawn)	13.4µM	·	–	·	·	·
CC(=O)OC[C@@H]1O[C@@H](O/N=C2/C[C@@H](O)[C@@H](O)[C@@H]3[C@@H]4C(=O)N([C@@H](C)c5ccccc5)C(=O)[C@H]4CC[C@H]23)[C@H](OC(C)=O)[C@H](OC(C)=O)[C@@H]1OC(C)=O	·	–[11.5 µM]	·	–[12.4 µM]	–[12.4 µM]	–[21 µM]
COc1ccc(C2/C=C\CN(C(=O)C3CCCCC3)C(C)C(=O)N2Cc2ccc(F)cc2)cc1 (stereo not drawn)	–	–	·	–	–	–
CC(=O)Nc1cccc(S(=O)(=O)N2CCCN(S(=O)(=O)c3ccc4c(c3)OCCO4)CC2)c1	·	·	·	·	·	–
CC(C)C[C@H](NC(=O)[C@H](CCCCN)NC(=O)CNC(=O)[C@H](CC(C)C)NC(=O)[C@@H](N)C(C)C)C(=O)N[C@@H](CO)C(=O)N[C@@H](CCC(N)=O)C(=O)N[C@@H](CCC(=O)O)C(=O)N[C@@H](CC(C)C)C(=O)N[C@@H](Cc1cnc[nH]1)C(=O)N[C@@H](CCCCN)C(=O)N[C@@H](CC(C)C)C(=O)N[C@@H](CCC(N)=O)C(=O)N[C@H](C(=O)N[C@@H](Cc1ccc(O)cc1)C(=O)N1CCC[C@H]1C(=O)N[C@@H](CCCNC(=N)N)C(=O)N[C@H](C(=O)N[C@@H](CC(N)=O)C(=O)N[C@H](C(=O)NCC(=O)N[C@@H](CO)C(=O)NCC(=O)N[C@H](C(=O)N1CCC[C@H]1C(N)=O)[C@@H](C)O)[C@@H](C)O)[C@@H](C)O)[C@@H](C)O	·	–	–	–	–	–
COc1c(O)cc(O)cc1O	·	–	–	15.8µM	–	20µM
CCOC(=O)c1cc(-c2ccc(N)cc2)sc1N	–	–	–	–	–	–
CC(C)=CCn1cnc2c1c(=O)n(C)c(=O)n2C	·	–	·	–	–	–
Cc1cc(C)c(S(=O)(=O)/N=C2/C=C(SCC(=O)O)C(=O)c3ccccc32)cc1C	?	?	–	?	31.6µM	–
CCc1ccc(Nc2nnc(SCC(=O)NC(=O)CN3CCCC3=O)s2)cc1	–	·	–	13.4µM	·	17.8µM
CCc1cccc(NC(=O)CN2C(=O)CCc3cc(S(=O)(=O)N4CCOCC4)ccc32)c1	–	·	–	·	–	–
SMILES	RGS4 inhibitor	RECQ1 inh	GCN5L2 inh	APE1 inh	BLM helicase inh	TDP1 block
N#Cc1ccc(CSc2nnc(NC(=O)C3CC(=O)N(c4ccc5c(c4)OCCO5)C3)s2)cc1 (stereo not drawn)	–	28.2µM	–	14.1µM	–	–
O=C(OCC#CCSc1nnc(-c2ccc3ccccc3c2)o1)c1cccs1	·	·	·	·	·	–
O=C(CSc1nc(-c2ccc(F)cc2)nc2c1Cc1ccccc1O2)Nc1ccc(F)cc1	·	·	·	–	·	·
Clc1cc(Cl)c(OCC#CI)cc1Cl	·	·	14.1µM	·	–	·
CCN(CC)c1ccc(/C=C/C(=O)C2C(=O)C=C(C)OC2=O)cc1 (stereo not drawn)	–	15.8µM	–	?	?	–
CC1=NN(c2ccccc2)C(=O)/C1=C/C=C/c1ccccc1	–	–	–	–	–	–
Cc1cc2cc(CNC(=O)c3ccc(S(=O)(=O)N4CCCCC4)cc3)ccc2n1C	–	–	–	–	–	–
Cc1nc(SCC(=O)Nc2cc(C(N)=O)cc(C(N)=O)c2)c2c(C)c(C)sc2n1	–	–	–	–	–	10µM
O=C1C=CC(=O)N1Cc1cccnc1	–	·	·	·	·	·
CC(C)Cn1c(N)c(C(=O)COC(=O)C2CCCCC2)c(=O)n(C)c1=O	–	–	–	–	–	–
Cc1cccc(CNc2cc(-c3ccc(C(=O)N(C)C)cc3)ncn2)c1	·	–	–	–	–	·
O=C(Cn1cncn1)NCc1cccc2ccccc12	–	–	3.55µM	?	–	–
C=C1C=C(C(F)F)n2ncc(C(=O)NCc3ccccc3Cl)c2N1	·	·	·	–	·	·
CN(C)c1ccc(O)c2c1CC1CC3[C@@H](N(C)C)C(=O)C(C(N)=O)=C(O)[C@]3(O)C(=O)C1=C2O (stereo partly drawn)	–	?	?	14.1µM	–	·
O=C(O)c1cc(N=Nc2ccc(-c3ccc(N=Nc4ccc(O)c(C(=O)O)c4)cc3)cc2)ccc1O	·	20µM	3.16µM	8.91µM	17.8µM	?
CCCCNC(=O)c1onc(CSc2ccccc2)c1C(=O)O	–	–	–	–	–	–
CC1CCN(S(=O)(=O)c2ccc3c(c2)CCC(=O)N3CC(=O)Nc2cccc(C#N)c2)CC1	–	·	–	4.74µM	–	?
Clc1cc(Cl)c(Cl)cc1Cl	–	–	–	–	·	–
O=C1/C(=C\c2ccco2)SC(=S)N1c1ccc(O)cc1	–	–	–	–	–	–
CC(C)(C)c1nc(SCC(=O)NCc2ccco2)c2ccccc2n1	?	–	–	–	–	–
O=C(O)c1cc(N=Nc2ccc(O)c(C(=O)O)c2)ccc1O	·	·	–	·	–	·
O=C(c1coc(=O)c(Br)c1)N1CCCc2ccccc21	–	35.5µM	–	?	?	·
CCOc1ccc(N=Cc2c(C)[nH]n(-c3nc4ccccc4[nH]3)c2=O)cc1	–	–	–	–	–	50.1µM
COC(=O)c1ccc(C2NC(c3ccc4c(c3)OCO4)=CC(c3ccccc3O)N2)cc1 (stereo not drawn)	–	·	·	·	·	·
Cc1nnc(N=c2ssnc2Cl)o1	–	·	2.82µM	–	·	–
CC(C(=O)Nc1ccc(C(=O)O)c(O)c1)N1C(=O)/C(=C\c2ccco2)SC1=S (stereo not drawn)	?	·	?	21.2µM	–	·
Cc1cc(N2C(=O)C=CC2=O)c([N+](=O)[O-])cc1C	?	–	20µM	–	–	–
